From the supplement of paper PMC6555819

Columns and labels:
Assay in all cases: PBM binding z-score (relative to random genomic background probes); higher = stronger binding; sequences stand for … in GC…GCGATTGACAGCGTAGAATGAAGG
[1] = system: PPARg:RXRa DBDmut IVT, anti-RXR (DBD mutation: RXRa K156A/R161A, NR concentration 270 nM, RXRa partner concentration 90 nM)
Summary of the method: (§1)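 The probes on custom Agilent 4×180K protein-binding microarrays were double-stranded, with 34-nt variable regions bearing direct-repeat seeds, single-nucleotide variants, half-site ablations and random human genomic background sequences. Incubation lasted 1 h with ligand-free nuclear receptor dimers in PBS pH 7.4, 2% milk, 0.02% Triton X-100, 1 mM DTT, 0.2 mg/mL BSA and 0.4 mg/ml salmon testes DNA. Antibodies against each partner (one per run) detected bound dimers, and fluorescence scans were regression-normalized. Binding z-scores take the random background probes as reference.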

[2] = system: PPARg:RXRa IVT, anti-PPARg (NR concentration 270 nM, RXRa partner concentration 90 nM)
Summary of the method: as §1

[3] = system: PPARg DBDmut:RXRa IVT, anti-PPARg (DBD mutation: PPARg1 K132A/R137A, NR concentration 270 nM, RXRa partner concentration 90 nM)
Summary of the method: as §1

[4] = system: PPARg DBDmut IVT, anti-PPARg (DBD mutation: PPARg1 K132A/R137A, NR concentration 270 nM)
Summary of the method: as §1

[5] = system: PPARg homodimer (NR concentration 180 nM)
Summary of the method: as §1

[6] = system: PXR:RXRa (NR concentration 270 nM, RXRa partner concentration 90 nM)
Summary of the method: as §1

[7] = system: PXR homodimer (NR concentration 270 nM)
Summary of the method: as §1

[8] = system: RARa:RXR (NR concentration 270 nM, RXRa partner concentration 90 nM)
Summary of the method: as §1

[9] = system: RARa homodimer (NR concentration 270 nM)
Summary of the method: as §1

[10] = system: RARb:RXRa (NR concentration 270 nM, RXRa partner concentration 90 nM)
Summary of the method: as §1

Sequence | PBM binding z-score [1] | PBM binding z-score [2] | PBM binding z-score [3] | PBM binding z-score [4] | PBM binding z-score [5] | PBM binding z-score [6] | PBM binding z-score [7] | PBM binding z-score [8] | PBM binding z-score [9] | PBM binding z-score [10]
CCGACTGGGGCAAAGGTTACCATCCTCAGTACGA | 4.64 | 5.59 | -0.502 | -0.948 | 1.17 | 2.56 | -0.625 | 4.05 | -0.46 | 2.39
ATATGTAGGTTACATCCGGGTCAATCAGGCTATG | 6.83 | 7.41 | 2.24 | 2 | 1.63 | 2.93 | 0.984 | 3.51 | 0.955 | 2.32
AGAACGAGGGCAGTGAGTTGATAGCACGGGTGGC | 2.18 | 1.32 | 0.223 | -0.247 | -0.315 | 0.372 | 2 | -0.326 | -0.462 | 1.6
CCGACTGGCGCAAGGTTACCATAACGCACAGCCA | 0.00884 | -0.432 | -1.08 | -0.725 | 0.0939 | 0.262 | -0.271 | 0.604 | -0.0192 | 0.871
ACAGACGGGTGAGTGAAGGTAACTCAGCTGGACG | -0.0722 | 0.467 | 2.8e-05 | -1.31 | 0.113 | -0.343 | -0.231 | 0.0341 | -0.176 | 0.0932
TCTCGGAGGACACGAAGGTCATAGCTTTCCAGAG | 1.58 | 1.77 | -0.131 | -1.04 | 1.95 | 3.8 | 3.5 | 3.59 | 0.346 | 3.62
TCATATAGGTAAATGCTAGGTTAAAGTCCGATCT | 3.88 | 2.47 | 1.36 | 1.02 | 1.14 | 0.98 | 0.768 | 1.29 | 1.88 | 0.735
GATACAGGGTAAAGGCCAGAGTACGCGTATTGAT | 1.02 | 2.64 | 0.254 | -0.000144 | 0.5 | 0.017 | -0.0145 | 0.137 | -0.111 | 1.18
ACTTGCAGGCCAAGGGTCACTCAAGATTAGTCCG | 2.34 | 4.29 | 0.459 | -0.141 | 1.94 | 3.22 | 0.0748 | 3.99 | 0.96 | 3.6
CCTACTGGGCCATCCAGAGGTCATTGATCATATG | 4.14 | 4.6 | 0.419 | 0.464 | 2.88 | 5.05 | 2.23 | 4.9 | 0.594 | 3.21
CATTACGGGTCACGAGGTTATAGCACGACGAGCG | 5.61 | 5.99 | 1.73 | 1.78 | 4.62 | 4.8 | 0.703 | 6.52 | 1.04 | 4.68
CCAACTAGGTCACGAAAGGTCAAAGTCGAATGAC | 8.35 | 8.54 | 1.23 | 0.869 | 6.09 | 7.02 | 3.52 | 7.39 | 3.62 | 5.63
TGTCACAGTTCAAAGGTAACGTAAGTATCCACAC | 0.227 | 2.78 | 1.49 | 1.01 | 0.48 | 3.67 | 0.969 | 4.07 | -0.272 | 2.88
GCTCCGAGGACAAGGTCAGAGCTTTGTCCGTAGA | 0.525 | 0.632 | -1.51 | -1.01 | 0.305 | 1.55 | -0.543 | 1.76 | -0.762 | 3.33
TGAATGAGGTTAAAGATCAGGGAGCGTGGCGTCG | 2.38 | 3.63 | 0.471 | -0.164 | 0.404 | 1.83 | -0.192 | 2.89 | -0.32 | 1.78
TTAGCAAGGTGAGCTGAGGTCGTTGATCCAACTC | 0.492 | 1.3 | -0.527 | -1.48 | -0.0688 | 4.92 | 0.566 | 2.28 | -1.15 | 1.59
ATCCCTAGGTAAAAGTTCAGTGAATCCCGAGGAT | -0.636 | 1.17 | -0.0921 | 0.662 | 0.927 | 1.97 | 1.19 | 1.18 | 0.513 | 2.16
TCGAGTAGGATAGTCGGGGCATTCAGCCAACATA | 0.456 | -0.749 | -1.74 | -1.22 | -0.949 | -0.303 | -0.615 | -0.363 | -0.838 | -0.448
TTACCAAGGTGAGCTGTGGTCGTTGATCCAACTC | 1.27 | 1.57 | 0.175 | 0.327 | -0.41 | 0.219 | -0.79 | -0.0403 | -0.989 | 1.04
CGAACTAGGTCATTGACAGGACAGTGAGTAGTAA | 8.17 | 8.32 | 0.587 | 2.61 | 1.63 | 1.38 | 0.241 | 2.09 | 0.277 | 3.6
GCTGCTAGGTCAGGTTGGTCAGCTTACGGGTACG | 2.99 | 1.96 | -0.781 | -0.52 | 0.591 | 0.193 | -0.264 | 0.655 | -0.341 | 3.31
ATCTATAGGTAAAAGTTCAGTGAATCCCGAGGAT | 1.4 | 3.05 | 1.78 | 1.92 | 1.04 | 2.17 | 1.35 | 1.84 | 1.06 | 2.29
